ATXN2 expr inh: Primary qHTS for Inhibitors of ATXN expression | Potency, µM (titrated, usually from 57 µM), actives largely listed as inhibitors | AID 1745845, 2022 | hit rate 0.72% among 360,000 | HEK-293 ATXN2-luciferase reporter, luminescence, 24 h; note: nearly all actives have a fitted effect of over 55% in size
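qHTS (up to 57 uM final) was run with 24 h compound exposure of reporter cells at 37 °C. Each well was multiplexed: SteadyGlo luminescence measured ATXN2-luciferase expression after a fluorogenic Gly-Phe-AFC viability readout (25 uM final).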
DT40 TDP1 no CPT: qHTS for Inhibitors of human tyrosyl-DNA phosphodiesterase 1 (TDP1): qHTS in cells in absence of CPT; DT40 Tdp1-/- hTDP1 cells, no CPT, ATP luminescence, 48 h; hit rate 15% among 420,000; Potency, µM (series often up to 46.2 µM), most hits filed as inhibitors; AID 686978, 2013; note: nearly all actives have a fitted effect of over 55% in size
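A cellular qHTS used chicken DT40 cells lacking endogenous Tdp1 but carrying stably transfected human TDP1. Compounds were applied without camptothecin, and cell growth kinetics were judged by ATP-dependent luminescence after ≥48 hr.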
DT40 TDP1 CPT: qHTS for Inhibitors of human tyrosyl-DNA phosphodiesterase 1 (TDP1): qHTS in cells in presence of CPT; chicken DT40 Tdp1-/-;hTDP1 cells + 20 nM CPT, ATP luminescence, 48 h; Potency, µM (doses to about 46.2 µM), hits mostly inhibitors; hit rate 12% among 420,000; AID 686979, 2013; note: nearly all actives have a fitted effect of over 55% in size
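Chicken DT40 Tdp1-/- cells stably complemented with human TDP1 were seeded at 400 cells/well in medium containing 20 nM camptothecin, exposed to pin-transferred compounds, and grown at 37 °C for at least 48 hr. Viability was read as ATP luminescence.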
TGFb inhibitor: qHTS for Inhibitors of TGF-b. HepG2 CAGA-GFP TGF-b/SMAD3 reporter, GFP fluorescence, 18 h; TGF-beta stimulated, 500 pg/mL final. Potency, µM (top dose mostly 46.1 µM), actives largely listed as inhibitors. hit rate 1.2% among 410,000. AID 588855, 2011; note: nearly all actives have a fitted effect of over 65% in size
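Using HEPG2 CAGA-GFP reporter cells at 1000 cells/well, we pinned test compounds, stimulated with recombinant TGF-beta (500 pg/mL final) and measured total well GFP after 18 h.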
S2 tox: Viability Counterscreen for Primary qHTS for Inhibitors of ATXN expression; S2 cells (HEK-293 line with an ATXN2-luciferase reporter) viability, CellTiter-Fluor protease fluorescence, 24 h; Potency, µM (series often up to 56.7 µM), most hits filed as cytotoxic; hit rate 0.49% among 400,000; AID 651635, 2014; note: nearly all actives have a fitted effect of over 40% in size
HepG2 viability: qHTS for Inhibitors of TGF-b: Cytotox Counterscreen | HepG2 CAGA-GFP viability, ATP luminescence, 18 h | Potency, µM (top dose mostly 46.1 µM), actives largely listed as cytotoxic | hit rate 0.76% among 410,000
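HepG2 CAGA-GFP cells (1000/well, DMEM with 1% FBS) received compound, then TGF-beta at 500 pg/mL final, and were incubated 18 hours at 37 degrees C. Viability was read by CellTiter-Glo luminescence. Media-only wells were set as complete cell-killing and DMSO as no toxicity.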
Each line names hits and unclear results; the compound was inactive in the other large screens. Sampled rows, rich in hits. Any-hit rate of the full collection: about 17%. Calls come from the whole dose curve; as a rule, active = well fitted curve in the direction sought with a large enough effect; inconclusive = small, poorly fitted or top-dose-only effect, or another doubt; inactive = no such curve, though single readings can be large; an effect the other way counts as inactive or inconclusive.

COc1ccc2c(c1)c(CC(=O)Nc1cc(C)cc(C)c1)c(C)n2C(=O)c1ccc(Cl)cc1	none
CN1CCN(C(=O)C2=NOC3(C2)C(=O)Nc2ccccc23)CC1 (configuration not stated)	none (no result: TGFb inhibitor, HepG2 viability)
CC(C)(C)c1nnc(NC(=O)C2CCN(c3ncccn3)CC2)s1	none
C(=C1c2ccccc2-c2ccccc21)c1ccccn1	DT40 TDP1 no CPT 13µM, DT40 TDP1 CPT inconclusive
COC(=O)C1=C(C)N(Cc2ccccc2)C(=NCc2cccc(C(F)(F)F)c2)N[C@H]1c1cccc(F)c1	ATXN2 expr inh 32µM, DT40 TDP1 no CPT 6.5µM, DT40 TDP1 CPT 6.5µM, TGFb inhibitor inconclusive, HepG2 viability 14µM (no result: S2 tox)
Cc1ccc(CC2CC(=O)N(c3ncccn3)C2=O)cc1 (configuration not stated)	S2 tox inconclusive
Cc1ccc(O)c(N=CC2=C(O)c3ccccc3C2=O)c1	DT40 TDP1 no CPT 23.1µM, DT40 TDP1 CPT inconclusive
CC(C)CNC(=O)COc1ccc(Sc2ccc(OCC(=O)NCC(C)C)cc2)cc1	ATXN2 expr inh inconclusive, DT40 TDP1 no CPT 1.6µM, DT40 TDP1 CPT inconclusive, S2 tox inconclusive
CC(/C=N/N1CCN(c2ccccn2)CC1)=C\c1ccccc1	S2 tox inconclusive
O=c1c(S(=O)(=O)c2ccccc2)cn(Cc2cccc(F)c2)c2cc(N3CCCC3)c(F)cc12	DT40 TDP1 no CPT inconclusive, DT40 TDP1 CPT inconclusive (no result: ATXN2 expr inh, S2 tox)
Cc1ccc(N=C2SCCCN2C(=O)C2=COCCO2)cc1Cl	S2 tox inconclusive
Cc1cc(C)c(C#N)c(SCC(=O)CC(=O)OC(C)C)n1	DT40 TDP1 CPT inconclusive
O=C(Nc1cccc(F)c1)C1CCCN1S(=O)(=O)c1cccc2cccnc12 (configuration not stated)	DT40 TDP1 no CPT inconclusive, DT40 TDP1 CPT 18µM
CC(C)(C)C(=O)[C@@H]1[C@@H]2C(=O)N(C3CCCCC3)C(=O)[C@@H]2[C@H]2c3ccccc3C=CN12	DT40 TDP1 no CPT inconclusive, DT40 TDP1 CPT 23µM, TGFb inhibitor inconclusive (no result: ATXN2 expr inh, S2 tox)
FC(F)(F)COc1nc(N2CCOCC2)nc(N(c2ccccc2)c2ccccc2)n1	DT40 TDP1 no CPT 20.6µM, DT40 TDP1 CPT inconclusive, TGFb inhibitor inconclusive
N#Cc1ccccc1NC1=CC(=O)CCC1	none
CSc1ccc(CN(C)CC(=O)Nc2c(F)cccc2F)cc1	ATXN2 expr inh inconclusive, DT40 TDP1 no CPT inconclusive, DT40 TDP1 CPT 21µM
CCCCCCCCCCCCCC(=O)O[C@H](CC(=O)O)C[N+](C)(C)C	DT40 TDP1 CPT inconclusive (no result: ATXN2 expr inh, TGFb inhibitor, S2 tox, HepG2 viability)
COc1cccc(-c2ccnc(-n3ncc(C(=O)NCC4(N5CCCCC5)CCCC4)c3C)n2)c1	none (no result: ATXN2 expr inh, TGFb inhibitor, HepG2 viability)
CN(C)c1ccc2c(=O)cc[nH]c2c1	none (no result: S2 tox)
CCOC(=O)C1CCCN(C(=O)CN2C(=O)/C(=C/c3ccc(OC)cc3)Oc3ccccc32)C1 (configuration not stated)	ATXN2 expr inh inconclusive, DT40 TDP1 no CPT 13µM, DT40 TDP1 CPT inconclusive

Screening data from PubChem BioAssay.
